Source: PubChem BioAssay (NCATS)
Results filed as inconclusive are left out. Calls of active or inactive are those of the source. The call rests on the fitted dose curve.

Experiment: Cytotoxicity counterscreen for inhibitors of SARS-CoV-2 cell entry (AID 1645845); further: nearly all actives have a fitted effect of over 50% in size
Settings: cell viability (SARS-CoV-2 entry assay cells); series mostly up to 57.1 µM; activity change, negative = cytotoxicity: at the top concentration
Description: Assay Provider: Wei Zheng, Ph.D.
National Center for Advancing Translational Sciences, National Institute of Health, Rockville, MD.
SARS-CoV-2 spike protein, within the viral envelope, mediates viral attachment and infection of host cells. The SARS-CoV-2 spike protein specifically binds to the host receptor ACE2 (Angiotensin-converting enzyme 2). This interaction promotes endocytosis of the viral particle, additional events lead to viral-host cell membrane fusion and release of the viral contents, allowing viral replication.
While SARS-CoV-2 requires BSL-3 facilities for live virus work, pseudo-typed partices (PP) that incorporate SARS-CoV-2 spike proteins without replication elements could facilitate studies on viral entry mechanisms in a BSL-2 setting. This PP cell entry assay could also enable screening of small molecule compound libraries in BSL-2 setting to identify inhibitors of SARS-CoV-2 cell entry. To eliminate false positive compounds, ATP content cytotoxicity assay was screened in the same cell line.
SEQUENCE No. (e.g., 1, 2, 3, etc.); […] (e.g., Cells, Incubation, Reagent, etc.); VALUE and DESCRIPTION.
1. Cells. Seed 1500 HEK293-ACE2 cells (Expi293F with stable expression of human ACE2) in 2 uL/well media (DMEM, 10% FBS, 1x L-glutamine, 1x Pen/Strep, 1 ug/ml puromycin) in white 1536-well assay plates (Greiner #782073).
2. Incubation. Incubate at 37 C with 5% CO2 overnight (~16 h).
3. Compounds. Dispense 23 nL/well compounds in DMSO via pin transfer.
4. Incubation. Incubate for 1 h at 37C 5% CO2.
5. Reagent. Dispense 2 uL/well of media (DMEM, 10% FBS, 1x L-glutamine, 1x Pen/Strep, 1 ug/ml puromycin).
6. Incubation. Incubate at for 48h at 37C 5% CO2
7. Reagent. Dispense 4 uL/well of ATPLite 1step luminescence assay reagent (PerkinElmer #6016739).
8. Incubation. Incubate for 15 min at room temperature.
9. Detection. Read luminescence signal (Viewlux plate reader, PerkinElmer). Data was normalized with wells containing cells as 100%, and wells without cells (media only control) as 0%.
On the % scale 0 is the no-effect control and ±100 the full control effect; potency means the concentration at half of the fitted maximal effect.

SMILES	activity change, negative = cytotoxicity	outcome	Potency
CCOC(CN1C(=O)[C@](CC(=O)Nc2ccc(C)cc2)(NC(=O)Nc2ccc(C)cc2)c2ccccc21)OCC	-6.2% (inactive)	–	–
CC(=O)N[C@@H](Cc1ccc(O)cc1)C(=O)O	-5.49% (inactive)	–	–
N#C/C(=C1\SCC(c2ccccc2Cl)S1)n1ccnc1 (stereo not given)	-12.6% (inactive)	–	–
CN1CCN(c2ccc([N+](=O)[O-])c3no[n+]([O-])c23)CC1	2.66% (inactive)	–	–
CCN(c1ccccc1)c1cc(NC)[n+](C)c(C)n1	–	inactive	–
CN(C)C1CCN(C(=O)c2ccc(NC(=O)Nc3nc(N4CCOCC4)nc(N4CCOCC4)n3)cc2)CC1	–	–	6.31 µM (active)
CCOc1cc(C(=O)Nc2ccc(Cl)c(-c3nc4ccccc4[nH]3)c2)cc(OCC)c1OCC	–	inactive	–
Cc1ccc(NC(=O)c2cccc(C(C)(C)C#N)c2)cc1Nc1ccc2ncn(C)c(=O)c2c1	-5.52% (inactive)	–	–
Cn1c(=O)c(F)c(Nc2ccc(I)cc2F)c2c(=O)n(C[C@@H](O)CO)cnc21	–	inactive	–
CCNC(=O)C[C@@H]1N=C(c2ccc(Cl)cc2)c2cc(OC)ccc2-n2c(C)nnc21	-1.19% (inactive)	–	–
CCN(CC)C(=O)c1ccc(C2=CC3(CCNCC3)Oc3cccc(O)c32)cc1	3.35% (inactive)	–	–
CC(C)(C)c1cc(C=C(C#N)C#N)cc(Br)c1O	–	inactive	–
O=c1[nH]c(-c2ccc(C(F)(F)F)cc2)nc2c1CSCC2	–	inactive	–
O=C(O)c1ccc2cc(-c3ccc(O)c(C45CC6CC(CC(C6)C4)C5)c3)ccc2c1	–	–	3.16 µM (active)
CC(C)Oc1cc(Nc2nc(N[C@@H](C)c3ccc(F)cn3)ncc2Cl)[nH]n1	-6.28% (inactive)	–	–
N#Cc1c(O)c2c(-c3ccc(-c4ccccc4O)cc3)csc2[nH]c1=O	–	inactive	–
c1ccc2[nH]ccc2c1	–	inactive	–
Cc1cc(O)ccc1Cl	-10.4% (inactive)	–	–
Cc1cc(Nc2nc(N[C@@H](C)c3ncc(F)cn3)ncc2Cl)n[nH]1	-17.9% (inactive)	–	–
Cc1n[nH]c(C)c1Cc1sc2c(c1C(=O)N1C[C@H](O)CO1)c(=O)n(C)c(=O)n2CC(C)C	-7.21% (inactive)	–	–

SMILES	activity change, negative = cytotoxicity	outcome	Potency
COc1cc2nc(-c3ccc(N4CCN(C)CC4)cc3)nc(NCCN3CCOCC3)c2cc1OC	-4.16% (inactive)	–	–
c1ccc2c(CCNc3ccc(Nc4ccncc4)cc3)c[nH]c2c1	–	–	17.8 µM (active)
CC(=O)N[C@@H](CCC(N)=O)C(=O)O	–	inactive	–
c1ccc(C2(c3ccccc3)CC2C2=NCCN2)cc1 (stereo not given)	–	inactive	–
CC(C)c1ccc2c(c1)c(SC(C)(C)C)c(CC(C)(C)C(=O)O)n2Cc1ccc(Cl)cc1	4.37% (inactive)	–	–
COc1ccc(N(C(=O)Oc2c(C)cccc2C)c2ccnc(Nc3ccc(N4CCN(C)CC4)cc3)n2)c(OC)c1	–	inactive	–
O=C(O)COc1ccccc1	–	inactive	–
O=C(NCC1CCOCC1)c1cnc(Nc2ccc(Cl)cc2Cl)nc1C(F)(F)F	–	inactive	–
C1CCC(NC2CCCCC2)CC1	3.69% (inactive)	–	–
Nc1nc(-c2nn(Cc3ccccc3F)c3ncccc23)nc(N)c1N1CCOCC1	–	inactive [at 27.1 µM]	–
NC(=O)C1CCCc2c1[nH]c1ccc(Cl)cc21 (stereo not given)	–	inactive	–
CC(C)(C)c1cc(NC(=O)Nc2ccc(-c3cn4c(n3)sc3cc(OCCN5CCOCC5)ccc34)cc2)no1	-10.2% (inactive)	–	–
Cc1ccnc(NS(=O)(=O)c2ccc(NC(=O)Nc3ccc(S(=O)(=O)Nc4nccc(C)n4)cc3)cc2)n1	–	inactive	–
CC(=O)Oc1ccccc1C(=O)O	–	–	inactive
CC1=C(C/C=C(\C)CCC[C@H](C)CCC[C@H](C)CCCC(C)C)C(=O)c2ccccc2C1=O	1.4% (inactive)	–	–
Cc1cnc(-c2cnc(NCCNc3ccc(C#N)cn3)nc2-c2ccc(Cl)cc2Cl)[nH]1	–	inactive	–
COc1cc2c(Oc3ccc(NC(=O)C4(C(=O)Nc5ccc(F)cc5)CC4)cc3F)ccnc2cc1OCCCN1CCOCC1	–	–	31.6 µM (active)
NCCCC(N)(C(=O)O)C(F)F (stereo not given)	–	–	inactive
CCOC(=O)c1c(C(C#N)=CN)c2ccc(Cl)c(Cl)c2n1C	1.38% (inactive)	–	–
NC(=O)c1ccc(-c2nc(-c3ccc4c(c3)OCCO4)c(-c3ccccn3)[nH]2)cc1	-1.46% (inactive)	–	–
